Reference: the supplement of paper PMC9135407
Counter-ions that a name gives are not always drawn.

system: primary human hepatic stellate cells (donor 1); experiment: ACTA2 mRNA fold change vs DMSO (normalised to PSMB2); higher = more ACTA2 expression; settings: 48 h
Method: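 Secondary qRT-PCR screen in primary human HSCs (donor 1), 384-well plates, with compounds dispensed in quadruplicate and incubated for 48 h. Cells-to-CT lysates were used for multiplexed TaqMan qPCR of ACTA2 or COL1A1 with PSMB2 as reference. Fold changes versus DMSO come from a linear model (Ct_gene ~ Ct_PSMB2 + plate + chemical). A hit is defined as COL1A1 and ACTA2 FC <0.5 (FDR <0.05) with PSMB2 between 0.2 and 2.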

| Structure (SMILES) | ACTA2 mRNA fold change |
| --- | --- |
| CCN(CC)CCCCNc1ncc2cc(-c3c(Cl)cccc3Cl)c(NC(=O)NC(C)(C)C)nc2n1 (33.3333 µM) | 0.196 |
| CNc1nccc(-c2cccnc2Oc2cc(C(=O)Nc3cccc(C(F)(F)F)c3)ccc2C)n1 (33.3333 µM) | 0.569 |
| O=C(Nc1cc(C(F)(F)F)cc(C(F)(F)F)c1)c1cc(Cl)ccc1O (33.3333 µM) | 0.0138 |
| CN1CCC(NC(=O)c2cc(-c3c(O)cc(O)cc3Oc3ccc([N+](=O)[O-])cc3)on2)CC1 (33.3333 µM) | 1.25 |
| CCCCCCCCCCCCC/C=C/[C@@H](O)[C@H](CO)N(C)C [N,N-Dimethylsphingosine] (3.33333 µM) | 0.651 |
| CNCCCC1c2ccccc2C=Cc2ccccc21 [Protryptyline hydrochloride] (22.2333 µM) | 0.577 |
| C[C@@H](Oc1cc(-c2cnn(C3CCNCC3)c2)cnc1N)c1c(Cl)ccc(F)c1Cl (11.1 µM) | 0.15 |
| COc1ccccc1OCCNCC(O)COc1cccc2[nH]c3ccccc3c12 (stereo not given) [Carvedilol] (33.3333 µM) | 0.0773 |
| CCCCc1oc2ccccc2c1C(=O)c1cc(I)c(OCCN(CC)CC)c(I)c1 (33.3333 µM) | 0.0284 |
| N=C(N)SCCc1ccc(OCc2ccc([N+](=O)[O-])cc2)cc1 [KB-R7943 mesylate] (33.3333 µM) | 0.0804 |
| CNC(=O)[C@@H](Cc1ccccc1)N(C)C(=O)[C@@H](Cc1ccc2ccccc2c1)N(C)C(=O)/C=C/CC(C)(C)N [Tabimorelin] (33.3333 µM) | 0.46 |
| CC[C@@H]1C(=O)N(C)c2cnc(Nc3ccc(C(=O)NC4CCN(C)CC4)cc3OC)nc2N1C1CCCC1 (33.3333 µM) | 0.158 |
| Cc1nc2ccc(-n3ncc(C(=O)c4cc5ccccc5[nH]4)c3N)cc2[nH]1 (33.3333 µM) | 0.785 |
| CN(C)Cc1c(C(=O)NCCOc2ccc(C(=O)NO)cc2)oc2ccccc12 (33.3333 µM) | 0.00935 |
| CN1CCN(Cc2ccc(-c3cnc4[nH]cc(-c5ccc6[nH]ccc6c5)c4c3)cc2)CC1 (6.66667 µM) | 0.042 |
| CN1CCN(C2=Cc3ccccc3Oc3ccc(Cl)cc32)CC1 (33.3333 µM) | 0.196 |
| CN(C)C/C=C(/c1ccc(Br)cc1)c1cccnc1 [Zimelidine dihydrochloride] (11.1 µM) | 0.452 |
| Cn1cc(CNCC2CCN(c3ncc(C(=O)NO)cn3)CC2)c2ccccc21 [Quisinostat] (33.3333 µM) | 0.00604 |
| COC(=O)C[C@](O)(CCCC(C)(C)O)C(=O)O[C@@H]1C(OC)=C[C@]23CCCN2CCc2cc4c(cc2[C@H]13)OCO4 [Homoharringtonine] (33.3333 µM) | 0.0673 |
| O=C(O[C@H]1CN2CCC1CC2)N1CCc2ccccc2[C@@H]1c1ccccc1 [Solifenacin succinate] (33.3333 µM) | 0.257 |

| Structure (SMILES) | ACTA2 mRNA fold change |
| --- | --- |
| O=S(=O)(NCCNC/C=C/c1ccc(Br)cc1)c1cccc2cnccc12 [H-89, Dihydrochloride] (11.1 µM) | 1.09 |
| CN1CCC(=C2c3ccccc3C=Cc3ccccc32)CC1 [Cyproheptadine] (33.3333 µM) | 0.172 |
| O=C1NCN(c2ccccc2)C12CCN(CCCC(c1ccc(F)cc1)c1ccc(F)cc1)CC2 [Fluspirilene] (14.0333 µM) | 1.03 |
| CC#CCOC(=O)c1c(C)nc2sc3c(c2c1N)CCC(O)C3 (stereo not given) (33.3333 µM) | 0.806 |
| CCCCCCCCc1ccc(CCC(N)(CO)CO)cc1 [Fingolimod (FTY720) HCl] (11.1 µM) | 0.301 |
| C[C@H]1O[C@@H](O[C@H]2[C@@H](O)C[C@H](O[C@H]3[C@@H](O)C[C@H](O[C@H]4CC[C@@]5(C)[C@H](CC[C@@H]6[C@@H]5C[C@@H](O)[C@]5(C)[C@@H](C7=CC(=O)OC7)CC[C@]65O)C4)O[C@@H]3C)O[C@@H]2C)C[C@H](O)[C@@H]1O [Digoxin] (33.3333 µM) | 0.0126 |
| NC1(c2ccc(-c3nc4ccn5c(=O)[nH]nc5c4cc3-c3ccccc3)cc2)CCC1 (11.1 µM) | 0.33 |
| O=C1Nc2ccccc2/C1=C1/Nc2ccccc2C1=O [Indirubin] (63.5333 µM) | 1.06 |
| O=C(Nc1ncc(SCCN2CCCC2)s1)[C@]1(c2ccc(S(=O)(=O)C3CC3)cc2)C[C@H]1C1CCCCC1 (11.1 µM) | 0.00928 |
| C#CC1(O)CC[C@H]2[C@@H]3CCC4=CC(=O)CC[C@@H]4[C@H]3CC[C@@]21CC (stereo not given in full) [Norgestrel] (21.3333 µM) | 0.714 |
| CCN(CC)CCNC(=O)c1c(C)[nH]c(/C=C2\C(=O)Nc3ccc(F)cc32)c1C (6.66667 µM) | 1.2 |
| CCN(CC)CC#CCOC(=O)C(O)(c1ccccc1)C1CCCCC1 (stereo not given) [Oxybutynin chloride] (16.9333 µM) | 1.09 |
| CN(C)CCC(c1ccc(Br)cc1)c1ccccn1 (stereo not given) [Brompheniramine maleate] (33.3333 µM) | 1.25 |
| CC(C)NCCCn1c(Sc2cc3c(cc2I)OCO3)nc2c(N)ncnc21 (33.3333 µM) | 1.26 |
| Cc1ccc(NC(=O)C(C)C)cc1C1CCN(Cc2ccc(Oc3ccc(F)c(F)c3)cc2)CC1 (33.3333 µM) | 0.0197 |
| Cc1nc(Nc2ncc(C(=O)Nc3c(C)cccc3Cl)s2)cc(N2CCN(CCO)CC2)n1 (33.3333 µM) | 0.192 |
| CCc1cc2c(cc1CC)CC(NC[C@H](O)c1ccc(O)c3[nH]c(=O)ccc13)C2 [Indacaterol Maleate] (33.3333 µM) | 0.0334 |
| Cc1ccc(NC(=O)c2ccc(CN3CCN(C)CC3)cc2)cc1Nc1nc(-c2cccnc2)cs1 [Masitinib (AB1010, Masivet)] (6.66667 µM) | 0.706 |
| CNCCC(Oc1ccc(C(F)(F)F)cc1)c1ccccc1 (stereo not given) [Fluoxetine hydrochloride] (33.3333 µM) | 0.0314 |
| Cc1cccc(Nc2nc(-c3ccncc3)cs2)c1 (11.1 µM) | 1.07 |
